Results reported in PubChem BioAssay (NCATS).
Records with an inconclusive call do not appear. Unmarked numbers belong to inactive results. Calls of active or inactive are those of the source. Calls follow the shape of the dose curve; as a rule, active = well fitted inhibition curve with a large enough effect; inconclusive = small, poorly fitted or top-dose-only effect, or effect the other way; inactive = flat fitted curve, though single readings scatter.

experiment: qHTS for Inhibitors of Plasmodium falciparum (GB4) proliferation (AID 504315);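 also: 0% = DMSO vehicle and -100% = 0.29 µM artemisinin control; nearly all actives have a fitted effect of over 50% in size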; details: P. falciparum GB4 in erythrocytes, SYBR Green DNA, 72 h; series mostly up to 6.7 µM; activity change, negative = inhibition: at the top concentration
Source text: Plasmodium falciparum is a virulent malarial parasite that kills 1-2 million people worldwide each year. Malaria not only inflicts tremendous suffering and morbidity on the human population, but has dramatically influenced the course of civilization with profound sociological and economic implications (Shah, S. 2010). Transmitted by mosquitoes, the sporozoite form of the parasite enters the blood stream to infect hepatocytes, where they become merozoites that infect red blood cells (erythrocytes). Within erythrocytes, merozoites begin a […] cycle of growth and division, after which the parasite is released to infect new red blood cells. Gametocytes, which form within erythrocytes as well, circulate in the bloodstream and are ingested by the mosquito, thereby completing the life cycle (see CDC website). To profile malarial lines for differential chemical responses and to identify inhibitors of malarial growth, an assay that measures P. falciparum growth and replication within erythrocytes was employed. This assay uses a DNA binding fluorescent dye (SYBR Green) to detect parasite DNA following cell lysis. Because mature erythrocytes lack DNA, only Plasmodium-derived DNA is detected. The P. falciparum line cp250, derived from a malarial isolate from Cambodia, (Mu, J., et al. 2010) was added to the panel of lines, Dd2, HB3, 7G8 and GB4 in this study. Laboratory of Assay Development and Screening Technology [ADST] and NIH Chemical Genomics Center [NCGC] Boston University, Chemistry Department, Center for Chemical Methodology and Library Development [CMLD-BU] NIH National Institute of Allergy and Infectious Diseases [NIAID]
ADST Assay Protocol Summary: The 1536-well SYBR Green viability assay was based on the method of Bennett et al (2004) and described previously in 1536-well format (Yuan J., et al. 2009). For screening 3 ul culture medium was dispensed into 1536 well black clear bottom plates (Aurora Biotechnologies) using a Multidrop Combi (Thermo Fisher Scientific Inc.), 23 nL compounds in DMSO were added by a pin transfer (Cleveland, P.H. and Koutz, P.J, 2005) using a pin tool-based delivery system (Kalypsys), and 5 ul of erythrocytes infected with P. falciparum one of five lines (cp250, Dd2, HB3, 7G8 or GB4, 0.3% parasitemia, 2.5% hematocrit final concentration) were added. The plates were incubated at 37C in a humidified incubator in 5% CO2 for 72 h, and 2 ul lysis buffer (20 mM Tris HCl, 10 mM EDTA, 0.16% saponin, 1.6% triton X, 10X SYBR Green I (supplied as 10,000X final concentration by Invitrogen) was added to each well. The plates were mixed for 25 sec with gentle shaking and incubated overnight at room temperature in the dark. The following morning, fluorescence intensity at 485(14) nm excitation and 535(25) nm emission wavelengths was measured on an EnVision (Perkin Elmer) plate reader. Plate reads were normalized relative to the control inhibitor (0.29 uM artemisinin) and vehicle (DMSO) wells present on each plate and then corrected by an algorithm using vehicle-only control plates at the beginning and end of the compound plate stack. References Shah, S. (2010). The Fever: how malaria has ruled humankind for 500,000 years. New York, Sarah Crichton Books. CDC web site, http://www.cdc.gov/malaria/about/biology/index.html Mu, J., Myers, R.A., Jiang, H., Liu, S., Ricklefs, S., Waisberg, M., Chotivanich, K., Wilairatana, P., Krudsood, S., White, N.J., et Plasmodium falciparum genome-wide scans for positive selection, recombination hot spots and resistance to antimalarial drugs Nature Genetics 2010, 42, pp 268-271 Bennett TN, Paguio, M., Gligorijevic, B., Seudieu, C., Kosar, A. D., Davidson, E., and Roepe, P. D. Novel, rapid, and inexpensive cell-based quantification of antimalarial drug efficacy Antimicrobial Agents Chemother. 2004, 48(5): pp 1807-10 Yuan J, Johnson RL, Huang RL, Wichterman J, Jiang HY, Hayton K, Fidock DA, Wellems TE, Inglese J, Austin CP, Su XZ. […]

Question: With `COC(=O)[C@@H]1[C@@H](c2ccccc2)[C@H]2C(=O)c3c(OC)cc(OC)cc3O[C@@]12c1ccc(OC)cc1` as the compound, how does the “activity change, negative = inhibition” value read?
Answer: -3.85%

Question: With `COC(=O)C1=C2CCO[C@@H]2[C@H]2[C@@H](C)[C@H](OC)c3ccccc3[C@H]12` as the compound, how does the “activity change, negative = inhibition” value read?
Answer: -8.33%

Question: Which “activity change, negative = inhibition” value does the source give for `CO[C@@H]1c2ccccc2[C@H]2C(C(=O)O)c3c(n(C)c4ccccc34)[C@H]2[C@H]1C` (stereo partly drawn) here?
Answer: -11.2%

Question: With `COC(=O)C1=C2CCCO[C@H]2[C@@H]2[C@@H](C)[C@H](OC)c3ccccc3[C@@H]12` as the compound, how does the “activity change, negative = inhibition” value read?
Answer: 4%

Question: With `COC(=O)[C@@]1(C=C2c3ccc(F)cc3[C@@H](OC)[C@@H]2C)[C@@H]2c3ccccc3O[C@@H]21` as the compound, how does the “activity change, negative = inhibition” value read?
Answer: -14.4%

Question: Which “activity change, negative = inhibition” value does the source give for `CCOC(=O)[C@]12C[C@]3(C)CCN(C(=O)N[C@@H]1c1ccccc1)[C@@H]32` here?
Answer: 8.41%

Question: With `CCOC(=O)[C@]12C[C@]3(OC)CCN(C(=O)N[C@@H]1c1ccccc1)[C@@H]32` as the compound, how does the “activity change, negative = inhibition” value read?
Answer: 0.446%

Question: Which “activity change, negative = inhibition” value does the source give for `CC(=O)[C@]12C[C@@H]3CCCN(C(=O)N[C@@H]1c1ccccc1)[C@@H]32` here?
Answer: 0.674%

Question: With `COC(=O)[C@]12C[C@@H]3CCN(C(=O)N[C@@H]1c1ccccc1)[C@@]32C` as the compound, how does the “activity change, negative = inhibition” value read?
Answer: -4.75%

Question: With `COC(=O)[C@@]1(C=C2c3ccccc3[C@@H](OC)[C@@H]2C)[C@@H]2Oc3ccccc3[C@@H]21` as the compound, how does the “activity change, negative = inhibition” value read?
Answer: 3.21%

Question: For `COC(=O)C1(C)C2CC(C)C(c3ccccc32)N1C(=O)C(F)(F)F` (stereo not drawn), which “activity change, negative = inhibition” value is on record?
Answer: 3.3%

Question: Which “activity change, negative = inhibition” value does the source give for `COC(=O)[C@@]1(C=C[C@@H](C)[C@H](OC)c2ccccc2Br)[C@@H]2Oc3ccccc3[C@@H]21` here?
Answer: -5.06%

Question: Which “activity change, negative = inhibition” value does the source give for `COC(=O)C1=C2CCO[C@H]2[C@@H]2[C@@H](C)[C@H](OC)c3ccccc3[C@@H]12` here?
Answer: -3.26%

Question: For `CCOC(=O)[C@]12C[C@@H]3CCN(C(=O)N(C(C)=O)[C@@H]1c1ccccc1)[C@@H]32`, which “activity change, negative = inhibition” value is on record?
Answer: -7.45%

Question: With `CCC[C@]12CCN3C(=O)N[C@@H](c4ccccc4)[C@](C(=O)OCC)(C1)[C@H]32` as the compound, how does the “activity change, negative = inhibition” value read?
Answer: -3.65%

Question: For `COC(=O)C1=C[C@H]([C@@H](C)[C@H](OC)c2ccccc2Br)[C@H]2[C@H]1c1ccccc1N2C`, which “activity change, negative = inhibition” value is on record?
Answer: -4.34%

Question: For `COC(=O)C1=NN=C(C(=O)OC)[C@@]2(C)c3ccccc3NC12` (stereo partly drawn), which “activity change, negative = inhibition” value is on record?
Answer: 12.5%

Question: For `CC(=O)[C@]12[C@H](c3ccccc3)[C@@H]3CCN(C(=O)N[C@H]1c1ccccc1)[C@@]32C`, which “activity change, negative = inhibition” value is on record?
Answer: 1.03%

Question: Which “activity change, negative = inhibition” value does the source give for `COC(=O)C12CC3=CCC4C(=O)N(c5ccccc5)C(=O)C4C3Cc3ccccc3[C@H]1CNC2=O` (stereo partly drawn) here?
Answer: -11.4%

Question: Which “activity change, negative = inhibition” value does the source give for `CC(=O)[C@]12C[C@]3(C)CCCN(C(=O)N[C@@H]1c1ccccc1)C32` (stereo partly drawn) here?
Answer: -1.97%

Question: With `COC(=O)[C@@]12Cc3ccccc3[C@H]1C[C@H](C)[C@@H](C)N2C(=O)C(F)(F)F` as the compound, how does the “activity change, negative = inhibition” value read?
Answer: -9.72%

Question: For `C=C1[C@@H]2CCN3C(=O)N[C@@H](c4ccccc4)[C@@]1(C(=O)OCC)C23` (stereo partly drawn), which “activity change, negative = inhibition” value is on record?
Answer: -1.09%

Question: With `CCOC(=O)[C@@]12C3[C@@H](CCN3C(=O)N[C@@H]1c1ccccc1)[C@@H]2C` (stereo partly drawn) as the compound, how does the “activity change, negative = inhibition” value read?
Answer: -6.73%

Question: For `CCOC(=O)[C@]12C[C@@H]3OCCN(C(=O)N[C@@H]1c1ccccc1)[C@@H]32`, which “activity change, negative = inhibition” value is on record?
Answer: 2.07%

Question: Which “activity change, negative = inhibition” value does the source give for `CCOC(=O)[C@]12C[C@]3(C)CCCN(C(=O)N[C@@H]1c1ccccc1)[C@@H]32` here?
Answer: 11.4%

Question: With `COC(=O)[C@@]1(C=C2c3ccc(F)cc3[C@@H](OC)[C@@H]2C)[C@@H]2Oc3ccccc3[C@@H]21` as the compound, how does the “activity change, negative = inhibition” value read?
Answer: -10.1%

Question: Which “activity change, negative = inhibition” value does the source give for `C=C(C)C(=O)CP(=O)(OCC)OCC` here?
Answer: 13.1%

Question: For `COC(=O)C1C2CC(C)C(c3ccccc32)N1C(=O)C(F)(F)F` (stereo not drawn), which outcome is on record?
Answer: inactive
